Assay outcomes as filed in PubChem.
CBFb RUNX1 block: CBF-beta/RUNX1 interaction disruption | Q01196+Q13951 | AlphaScreen CBFb-His/RUNX1-biotin binding, biochemical | Potency, µM (titrated, usually from 59.8 µM), for the others: top-dose activity, negative = inhibition, most hits filed as inhibitors | 230,000 tested, under 10 active; note: % of control where 0% means no effect
Target sequence (Q01196 whole entry, looked up): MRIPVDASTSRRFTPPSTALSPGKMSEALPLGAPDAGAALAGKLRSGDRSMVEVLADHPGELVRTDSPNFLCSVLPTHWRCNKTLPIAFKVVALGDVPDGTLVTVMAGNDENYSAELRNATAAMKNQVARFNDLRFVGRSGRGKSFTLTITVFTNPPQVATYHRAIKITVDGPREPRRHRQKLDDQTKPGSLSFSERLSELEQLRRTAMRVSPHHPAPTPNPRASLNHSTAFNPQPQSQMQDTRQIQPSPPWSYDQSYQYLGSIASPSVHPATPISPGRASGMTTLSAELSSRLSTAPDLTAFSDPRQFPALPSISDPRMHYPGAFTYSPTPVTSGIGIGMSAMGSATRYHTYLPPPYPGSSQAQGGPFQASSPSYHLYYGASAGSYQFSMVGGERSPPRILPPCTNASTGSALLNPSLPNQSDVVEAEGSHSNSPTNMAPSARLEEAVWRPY
Target sequence (Q13951 whole entry, looked up): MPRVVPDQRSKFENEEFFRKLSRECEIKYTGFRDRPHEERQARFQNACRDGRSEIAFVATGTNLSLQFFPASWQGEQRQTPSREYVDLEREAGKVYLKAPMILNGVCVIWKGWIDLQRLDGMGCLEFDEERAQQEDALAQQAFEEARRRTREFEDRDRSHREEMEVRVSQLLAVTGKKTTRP
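Bead-based AlphaScreen assay; binding partners His-tagged CBF-beta and biotinylated RUNX1 at 30 nM each. Compound exposure 15 min after a 20-min protein preincubation; bead step 90 min; all steps at room temperature.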
TRHR PAM: allosteric enhancers of human TRH receptor | TRHR cells, fluo-8 calcium fluorescence, EC20 TRH enhancement | 360,000 tested, 0.66% active | enhancement, % at 2 µM; in the data active = enhancement above about 30%; note: 0% is about no effect
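TRHR-expressing cells loaded with fluo-8 calcium dye were read kinetically (ex 480/em 530) during compound addition, then stimulated with an EC20 of TRH (10 nM final). Enhancement of the Gq-mediated intracellular calcium response was scored.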
IL2 activator: activates IL-2 in a cell-based reporter assay | IL-2 activation reporter assay, cell-based qHTS; stimulated with anti-CD3/CD4/CD28 beads; in transgenic mouse T cells | 360,000 tested, 0.065% active | activation, % (series mostly up to about 46 µM) | AID 652025; in the data active = activation above about 50%; inconclusive = mostly about 30% to 49%; note: 0% is about no effect
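Unstimulated transgenic mouse T cells, 750 per well, received compound and, after 60 minutes, anti-CD3/anti-CD4 bead plus anti-CD28 stimulation. EGFP and DsRed were quantified after 18 hours.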
MBNL1 CUG block: MBNL1-poly(CUG) RNA binding inhibition; 280,000 tested, 0.036% active; Q9NR56; AID 2675; Potency, µM (series often up to 57.5 µM), without a hit: at the top dose activity change, negative = inhibition, actives largely listed as inhibitors; TR-FRET MBNL1-His/biotin-(CUG)12 binding, 665/545 ratio; active = well fitted inhibition curve with a large enough effect in the signal ratio, with a control signal flat, not every such curve was filed as active; inconclusive = small, poorly fitted or top-dose-only effect, or effect the other way, or a change in a side signal; inactive = no such curve, though single readings can be large or run the other way; the % refers to the signal ratio; note: potency is the fitted concentration of half-maximal effect; % is set by controls: 0 for no effect and ±100 for the full control effect
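MBNL1-His + Biotin-(CUG)12, cpd titration 92 nM–58 uM; Tb anti-His Ab 0.055 ng/ul, SA-XL665 5 nM (final); 60 min RT; ratiometric 665/545 nm, Ex 340 nm; normalized to buffer and full-complex controls.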
TRHR agonist: agonists of human TRH receptor | P34981 | TRHR cells, calcium flux fluo-8, FDSS agonist mode | 360,000 tested, 0.18% active | activation, % at 2 µM; in the data active = activation above about 30%; note: 0% is about no effect
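TRHR-expressing cells, plated overnight in medium with 10% serum, were loaded with fluo-8 calcium dye at room temperature. After a 10 s baseline, library compound was pin-added and calcium release was recorded kinetically (ex 480/em 530) as agonist response.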
Epigenetic derep: derepresses silenced GFP reporter in murine cells | murine LDR cells, GFP reporter derepression, 30 h | Potency, µM (doses to about 53.9 µM), for the others: at the highest dose GFP activation, most hits filed as activators | 280,000 tested, 0.2% active | AID 1865; note: potency is the fitted concentration of half-maximal effect; % of control where 0% means no effect; nearly all actives have a fitted effect of over 60% in size
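GFP-positive cell count by laser-scanning cytometry (objects 20–120 um) after 30 h, 37 C compound exposure of murine LDR cells; reporter is CMV-GFP integrated at a silenced locus, inducible by HDAC or DNMT inhibitors.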
* marks the source's active call; other numbers are inactive results; ? = inconclusive; · = no result given; [ ] = remark or other dose. In the library only some 0.88% were active in any assay of this set; here they are far more common. Unless noted, calls come from the whole dose curve; as a rule, active = well fitted curve in the direction sought with a large enough effect; inconclusive = small, poorly fitted or top-dose-only effect, or another doubt; inactive = no such curve, though single readings can be large; an effect the other way counts as inactive or inconclusive.

SMILES	CBFb RUNX1 block	TRHR PAM	IL2 activator	MBNL1 CUG block	TRHR agonist	Epigenetic derep
O=C(CSc1nc(-c2ccccc2)c(-c2ccccc2)o1)Nc1nnc(-c2ccccc2)s1	0%	50*	1	-7%	0	-1%
CCCCc1ccc(NS(=O)(=O)c2c(C)n(C)c(=O)n(C)c2=O)cc1	·	3	-2	3%	2	·
Cc1cc2oc(C(=O)Nc3cccc(-c4nc5ccccc5o4)c3)c(C)c2cc1Cl	·	33*	·	·	-1	3%
CCCCCn1ccc(=N)cc1	5%	36*	0	-12%	0	9%
CN(C)C(=S)NCc1ccccc1	10%	38*	-3	-8%	0	2%
CC(=O)N1c2ccc(S(=O)(=O)NCCC(=O)N3CCC(C)CC3)cc2CC1C (stereo unspecified)	·	32*	-3	-6%	0	·
Cc1[nH]nc2c1C(c1ccc(-c3ccc(Cl)cc3)o1)C(C#N)=C(N)O2 (stereo unspecified)	-8%	31*	-1	7%[11.5 µM]	0	?
Cc1cc2nc(/C(C#N)=C\c3ccc(-c4ccccc4C(=O)O)o3)[nH]c2cc1C	·	1	10	15%	39*	·
Cc1ccc(CCNc2nc3c(S(=O)(=O)c4ccc(C)cc4)nnn3c3ccsc23)cc1	·	42*	·	·	1	4%
COc1cccc(CN(C(=O)c2oc3ccc(Br)cc3c2C)C2CCS(=O)(=O)C2)c1 (stereo unspecified)	·	9	·	·	1	-2%
NCCCC[C@@H](N)C(=O)O	22%	·	·	·	·	0%
CCCc1nn2c(=O)cc(COC(=O)c3cccc(NC(=O)COc4ccccc4C)c3)nc2s1	·	1	·	·	0	-2%
O=C1NC(c2cccc(Cl)c2)Oc2ccccc21 (stereo unspecified)	·	32*	1	-1%	0	·
CS(=O)(=O)Nc1c(O)ccc2c1CCCC2C1=NCCN1 (stereo unspecified)	8%	·	·	·	·	1%
CCOC(=O)N1CCN(C(=O)CCn2c(=S)[nH]c3ccsc3c2=O)CC1	-1%	39*	2	2%	-1	-4%
COc1ccc(Br)cc1CNC(=O)Cn1c(=O)c2cccn2c2ccc(F)cc21	·	-3	·	·	0	1%
O=C(N/N=C/c1ccccn1)c1cc(-c2ccc(Br)cc2)nc2ccccc12	-2%	-7	2	-7%	0	?
COc1cc(C2CC(=O)Oc3c2c(=O)[nH]c2ccccc32)cc(OC)c1OC (stereo unspecified)	·	31*	·	·	0	0%
NC(=O)CC(c1ccccc1)c1ccc2c(c1)OCO2 (stereo unspecified)	·	33*	2	-6%	0	·
CCn1cnc2c(Nc3ccc(CC(=O)N=C(N)N)cc3)nc(C#N)nc21	·	1	·	·	-1	·
COc1ccc(/C=C2\SC(=S)N(CCCC(=O)Nc3cc(C)on3)C2=O)cc1OC	·	6	17	16%	0	·
COC(=O)c1c(-c2ccccc2Cl)noc1/C=C/N(C)C	21%	7	0	·	-1	22µM*
Clc1ccc(CSc2nnc(-c3ccncc3)s2)cc1	2%	-5	1	·	-2	0%
Cc1ccccc1CSc1nc2c(sc3ccccc32)c(=O)n1CCCC(=O)NCCCOC(C)C	·	7	·	·	0	1%
CC(C)(C)OC(=O)NCc1nnc(-c2cc3ccccc3[nH]2)o1	·	3	·	·	2	·
COCCN1C(=O)/C(=C/c2ccc(N3CCCC3)cc2C)SC1=S	-17%	24	11	0%	53*	2.8µM*
COCC(=O)N(Cc1cc2cc(C)ccc2[nH]c1=O)c1ccc(C)c(C)c1	·	31*	0	-13%	0	·
COc1ccc(-c2ccc3c(c2)S(=O)(=O)c2cccc(C(=O)NC4CC4)c2C3=O)cc1OC	·	40*	25	·	0	·
Cc1cc2c(s1)c1cnn(Cc3ccc(C(F)(F)F)cc3F)c(=O)c1n2C	·	2	·	·	1	·
